The source of these data is PubChem BioAssay AID686978 (National Center for Advancing Translational Sciences (NCATS), 2013).

Hit rate of the full screen: of about 420,000 compounds, about 64,000 (15%) were called active. Another 27% or so got no clear call; they are omitted. The list is a sample of the results. Entries that show only a call come without a potency. Unmarked numbers belong to inactive results. The call rests on the fitted dose curve; in most records, active means well fitted inhibition curve with a large enough effect; inconclusive means small, poorly fitted or top-dose-only effect; inactive means flat fitted curve, though single readings scatter.
Potency means the concentration at half of the fitted maximal effect.

The test is described as follows: qHTS for Inhibitors of human tyrosyl-DNA phosphodiesterase 1 (TDP1): qHTS in cells in absence of CPT. Further: nearly all actives have a fitted effect of over 55% in size. The conditions noted are these: DT40 Tdp1-/- hTDP1 cells, no CPT, ATP luminescence, 48 h; activity change, negative = growth inhibition: at 46.2 µM (top of the series). The procedure, abridged:
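Stably hTDP1-transfected Tdp1-null chicken DT40 cells were treated with library compounds minus camptothecin and grown for at least 48 hr at 37 °C, after which cellular ATP was quantified by luminescence.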
(In general: In qHTS, concentration-response curves come from the screen itself.)
As to `CN(CCCNC(=O)CN1C(=O)CC(C)(C)S(=O)(=O)c2ccccc21)C1CCCCC1`, the Potency entry was “inactive”. Still for that read-out and setting: the value for `O=C(c1ccccc1F)N1CCN(S(=O)(=O)c2ccc(Br)cc2)CC1` was “inactive”.

As for `COCCN1CCn2c(nc3cc(NS(C)(=O)=O)ccc32)C1`, the Potency entry was “inactive”. Still for that read-out and setting: for `c1ccc2c(c1)nnn2-c1ccncc1` the value was 5.17 µM (active); for `COc1ccc(N2CCN(C(=O)CNC(=O)c3ccc(Br)o3)CC2)cc1`, “inactive”; for `CC(C)(C)N1C(=O)c2c(C(=O)OCc3ccccc3)[nH]c(-c3ccccc3)c2C1=O`, “inactive”.

Turning to `Cc1nn(Cc2ccc(Cl)cc2)c(Cl)c1/C=N/NC(=O)c1cccnc1`, the Potency result was “inactive”.

Take `O=C(NC1CCc2ccccc21)C12CN(Cc3ccccc3)CC1C(c1cccc([N+](=O)[O-])c1)=NO2` (stereo not drawn): the Potency result was “inactive”. Still for that read-out and setting: the value for `CC(C)C(=O)N1CCN(CCN=CC2=C(O)CC(c3ccco3)CC2=O)CC1` (stereo not drawn) was “inactive”; that for `COc1ccccc1CNS(=O)(=O)c1c(C)[nH]c(C)c1C(=O)N1CCCCC1` was “inactive”; that for `Cc1cc(=O)c2cc(C(=O)Nc3cccc(C)c3C)ccc2[nH]1` was “inactive”. Turning to `CCC1CCCCN1C(=O)CSc1nc(C)cc(C)n1` (stereo not drawn), the Potency result was “inactive”. Same read-out and setting: the value for `CN(C)C(=O)c1ccc(NC(=O)c2ccccc2-c2ccccc2)cc1` was “inactive”; that for `CC1CCN(C(=O)c2ccc(S(=O)(=O)Cc3cc(F)ccc3F)c([N+](=O)[O-])c2)CC1` was 16.4 µM (active).

On to `O=C(NNC(=O)c1cc(S(=O)(=O)N2CCCCC2)ccc1Cl)c1ccccc1O`, for which the Potency was 20.6 µM (active). The same measure, in the same setting: for `Cc1nnc(SCC(=O)NC2CCCC2)s1` the value was “inactive”; for `CCOc1ccc(Br)cc1S(=O)(=O)Nc1ccc(S(=O)(=O)Nc2cc(C)on2)cc1`, “inactive”; for `CCNC(=O)Cn1nc(C)n2c(cc3c(OC)cccc32)c1=O`, “inactive”.

Turning to `Cc1ccc(NC2CCCN(C(=O)CCC3(C)CC3)C2)cc1C` (stereo not drawn), the Potency result was “inactive”. The same measure, in the same setting: for `Cc1c(Cl)c([N+](=O)[O-])nn1CCCC(=O)NC(C)c1ccccc1` (stereo not drawn) the value was “inactive”. The same measure, in the same setting: the value for `CCOc1ncccc1C(=O)N(CC)CC(=O)Nc1ccc(NC(C)=O)cc1` was “inactive”; that for `Cc1ccc(OCCSc2nc(-c3cccs3)nc3cc(=O)[nH]n23)cc1Cl` was 29.1 µM (active); that for `Cn1cc(S(=O)(=O)Nc2ccc(Cl)cc2Cl)c(=O)n(C)c1=O` was “inactive”. On to `Cc1cc(C(=O)OC(C)C(=O)Nc2cccc(S(=O)(=O)N3CCOCC3)c2)c(C)o1` (stereo not drawn), for which the Potency result is “inactive”. Still for that read-out and setting: the value for `C[N+]1(CC(O)COc2ccccc2)CCN(C(=O)c2ccc([N+](=O)[O-])cc2)CC1` (stereo not drawn) was “inactive”. Regarding `CCN(C(=O)COC(=O)c1cc(S(=O)(=O)N2CCc3ccccc32)ccc1OC)C1CCS(=O)(=O)C1` (stereo not drawn), the Potency result was “inactive”. Turning to `CCC1(C)CC(=O)NC1=O` (stereo not drawn), the Potency entry is “inactive”. As to `COc1ccc(S(=O)(=O)NC(=O)C2(C)CCN2C(=O)COc2ccc(Cl)cc2)cc1` (stereo not drawn), the Potency entry was “inactive”. The same measure, in the same setting: for `CCOc1ncccc1C(=O)NCCc1ccc(OC)cc1` the value was 20.6 µM (active); for `C/C(=N\N1CCN(Cc2ccc(C)cc2)CC1)c1ccco1`, “inactive”.

For the compound `Cc1c(Br)c([N+](=O)[O-])nn1CC(=O)N1CCN(Cc2ccccc2)CC1`, the Potency entry is “inactive”. On the same count and under the same terms, the value for `Cc1ccc(CNC(=O)CCC(=O)N2Cc3ccccc3Oc3ncccc32)cc1` was “inactive”.

With `O=C(c1cccnc1NCc1ccccc1)N1CCOCC1`, the Potency result is “inactive”. Still for that read-out and setting: the value for `O=C(Cn1nnc(-c2ccc(CN3CCOCC3)cc2)n1)NC1CCCCC1` was “inactive”; that for `Cc1cccc2[nH]c(CN(C)C(=O)C3CCC(=O)N(CCc4ccccc4)C3)nc12` (stereo not drawn) was “inactive”; that for `CC(=O)Nc1ccc(NC(=O)C(C)OC(=O)C2CC(=O)N(CCc3ccccc3)C2)cc1` (stereo not drawn) was “inactive”. With `O=C(N[C@@H]1C/C=C\C[C@@H](CC(=O)N(CCO)Cc2ccccc2)C(=O)N[C@H](Cc2ccccc2)COC1=O)OCC1c2ccccc2-c2ccccc21`, the Potency is 4.61 µM (active). The same measure, in the same setting: the value for `COc1cc2nnn(-c3ccncc3)c2cc1OC` was “inactive”. Still for that read-out and setting: the value for `CC1(C(=O)NS(=O)(=O)c2cccc(F)c2)CCN1C(=O)Cc1ccc(Cl)cc1Cl` (stereo not drawn) was “inactive”. With `N#Cc1ccc(CSc2ncccn2)cc1`, the Potency result was “inactive”. The same measure, in the same setting: for `CC(=O)Cn1ncc(N2CCOCC2)c(Br)c1=O` the value was “inactive”; for `NS(=O)(=O)c1cccnc1Nc1cccc(Cl)c1`, “inactive”; for `Clc1ccc(C[n+]2cc(-c3ccc(Cl)cc3)n3c2CCC3)cc1`, 5.8 µM (active). Same read-out and setting: the value for `CO/N=C(\C(=O)N[C@@H]1C(=O)N2C(C(=O)O)=C(COC(C)=O)CS[C@H]12)c1csc(N)n1` (stereo in doubt) was “inactive”. The same measure, in the same setting: the value for `Cc1ccc(NC2(C#N)C(=O)Nc3ccccc32)cc1` (stereo not drawn) was “inactive”.

As to `O=C(NCc1ccc(F)cc1)c1cc(C2CCCCN2C(=O)C2CCCCC2)on1` (stereo not drawn), the Potency is 23.1 µM (active). Take `COc1cccc(C(=O)NNC(=O)/C=C/c2ccccc2)c1`: the Potency entry was “inactive”.

On to `CCc1nnc(NS(=O)(=O)c2ccc(NS(=O)(=O)c3ccccc3)cc2)s1`, for which the Potency result is “inactive”. Same read-out and setting: for `Cc1ccc(NC(=O)CSc2nc3c([nH]c4ccccc43)c(=O)n2-c2ccccc2)cc1Cl` the value was 23.1 µM (active); for `Cc1cc(NC(=O)C(C)N2C(=O)c3ccccc3S2(=O)=O)no1` (stereo not drawn), “inactive”. `Cc1cc(C)n(CC(=O)Nc2ccc([N+](=O)[O-])cc2)n1`: the Potency entry was “inactive”. Still for that read-out and setting: the value for `CCCNC(=O)C1(C)CCCN(Cc2cccc(C(F)(F)F)c2)C1` (stereo not drawn) was 25.9 µM (active); that for `Cc1cc(=O)cc(C)n1-c1ccc(Cl)c(Cl)c1` was “inactive”.

Turning to `O=c1c(O)c(Br)ccc2c(Br)c(O)c(O)c(O)c12`, the activity change, negative = growth inhibition was 8.26% [at 9.04 µM]. For `CCCC(=O)Nc1ccc(C(=O)N/N=C/c2ccc[nH]2)cc1`, the Potency result was “inactive”. Still for that read-out and setting: the value for `CCOC(=O)C1(CCOC)CCN(Cc2cc3ccccc3s2)CC1` was 16.4 µM (active). Turning to `CCN1CCc2nc(NC(=O)c3cc(F)c(F)cc3Cl)sc2C1`, the Potency result is “inactive”. Same read-out and setting: for `Cc1nn(Cc2ccccc2Cl)c(C)c1NC(=O)Cn1nc([N+](=O)[O-])c(Cl)c1C` the value was “inactive”.
